# Test results as given in ChEMBL document CHEMBL3988442, “University of Dundee, Small-Polar-MMV Screening Library” (2021).
# Out of some 66,000 compounds screened, about 960 (1.5%) showed an effect of 50% or more. For the sample, strong results were picked, then their nearest neighbours and some compounds at random.
# System: Trypanosoma brucei
# Experiment: Trypanosoma brucei 72 hour study
# Format: functional, organism-based
# Design: scale not given: in the data most compounds retested in dose-response had high values
smiles,measurement,setting,value
Cc1ccccc1CN1CCCC1c1cccc(Nc2nccs2)n1 (centres undefined),Percent Effect,"30.3 µM, […]",5.594%
c1ccc(CCN2CCCC2c2cccc(Nc3nccs3)n2)cc1 (centres undefined),Percent Effect,"30.3 µM, […]",29.28%
COCC(=O)N1CCCC1c1cccc(Nc2ncc(C)s2)n1 (centres undefined),Percent Effect,"30.3 µM, […]",85.92%
Cc1cnc(Nc2cccc(C3CCCN3C(=O)CO)n2)s1 (centres undefined),Percent Effect,"30.3 µM, […]",28.67%
CS(=O)(=O)N1CCCC1c1cccc(Nc2nccs2)n1 (centres undefined),Percent Effect,"30.3 µM, […]",92.1%
COCC(=O)N1CCCCC1c1ccnc(Nc2ncc(C)s2)n1 (centres undefined),Percent Effect,"30.3 µM, […]",16.03%
Cc1nnc2n1CCN(C(=O)CN(C)Cc1ccccc1)C2,Percent Effect,"30.3 µM, […]",-14.91%
O=C(NCC1CCOCC1)[C@@H]1CC[C@@H]2[C@@H](CCN2Cc2ccncc2)O1.O=C(O)C(F)(F)F.O=C(O)C(F)(F)F,Percent Effect,"30.3 µM, […]",-62.66%
CCc1noc(CCC(=O)N[C@@H]2CC[C@@H](n3ccnc3C)[C@@H]2O)n1,Percent Effect,"30.3 µM, […]",-7.313%
O=C(O)C(F)(F)F.c1coc(CN2CCO[C@H]3[C@H](OCC4CC4)CC[C@@H]32)c1,Percent Effect,"30.3 µM, […]",0.4404%
Oc1c(F)cc(CNc2cccc(-c3nnc[nH]3)c2)cc1F,Percent Effect,"30 µM, 30.03 µM",-51.33%
c1cc(NCc2ccsc2)cc(-c2nnc[nH]2)c1,Percent Effect,"30 µM, 30.03 µM",-50.24%
Oc1ccc(Br)c(CNc2cccc(-c3nnc[nH]3)c2)c1,Percent Effect,"30 µM, 30.03 µM",56.16%
CCCc1nc2c(c(C)c(C)n2Cc2ccncc2)c(N)c1CC,Percent Effect,"30.3 µM, […]",11.66%
CCCc1nc2c(c(C)c(C)n2Cc2cccnc2)c(N)c1CC,Percent Effect,"30.3 µM, […]",26.57%
CCCc1nc2c(c(C)c(C)n2Cc2ccccn2)c(N)c1CC,Percent Effect,"30.3 µM, […]",99.32%
COc1cccc(-c2noc(C3CCN(Cc4ccc(C)cc4)C3)n2)c1.Cl (centres undefined),Percent Effect,"30.3 µM, […]",4.598%
Cc1nc(=O)c2ccccc2n1C1=CCN(CC(=O)N2CCCC2)CC1,Percent Effect,"30.3 µM, […]",9.131%
COc1cc(C(=O)N2CCCS2(=O)=O)cc(Cl)c1OC,Percent Effect,"30 µM, 30.03 µM",-12.01%
COCC1CC2(CCN(C(=O)c3ccc(OC)c(Cl)c3)CC2)CO1 (centres undefined),Percent Effect,"30 µM, 30.03 µM",-6.719%
COc1ccc(C(=O)N2C[C@@H](CN3CCCCC3)[C@@H](CO)C2)cc1Cl,Percent Effect,"30 µM, 30.03 µM",22.63%
CCN1CCC2(CC1)OCCN2C(=O)c1ccc(OC)c(Cl)c1.Cl,Percent Effect,"30 µM, 30.03 µM",50.46%
CCN1CCC2(CC1)OCCN2C(=O)c1cc(Cl)c(OC)c(Cl)c1.Cl,Percent Effect,"30 µM, 30.03 µM",89.37%
CCCOc1c(Cl)cc(C(=O)N2CCOC23CCN(C)CC3)cc1Cl,Percent Effect,"30 µM, 30.03 µM",-15.42%
COc1ccc(-c2cc3nn(CC(=O)NC(C)C)c(=O)n3c(C)n2)cc1,Percent Effect,"30 µM, 30.03 µM",-13.21%
Cc1cc(C)cc(CN2CCN(Cc3cccc(CCN)c3)CC2=O)c1,Percent Effect,"30 µM, 30.03 µM",35.33%
CCc1cc(CN2C[C@H]3CC[C@@H]2CN(C2Cc4ccccc4C2)C3)on1,Percent Effect,"30 µM, 30.03 µM",10.13%
Cc1nnc(CN2CCCC2c2ccsc2)o1 (centres undefined),Percent Effect,"30.3 µM, […]",-40.61%
Cc1nnc(CN2CCCC2c2ccc(Cl)c(Cl)c2)o1 (centres undefined),Percent Effect,"30.3 µM, […]",3.085%
Cc1nnc(CN2CCCC2c2ccc(C(C)(C)C)cc2)o1 (centres undefined),Percent Effect,"30.3 µM, […]",86.15%
Cc1ccc(CN(CCCn2ccnc2)Cc2cc(F)ccc2F)s1.O=C(O)CC(O)(CC(=O)O)C(=O)O,Percent Effect,"30.3 µM, […]",-12.95%
Cc1ccccc1-n1cnnc1SCCOCC1CCCO1 (centres undefined),Percent Effect,"30 µM, 30.03 µM",-22.78%
Cc1ccccc1-n1cnnc1SCC(=O)NCC1CCCO1 (centres undefined),Percent Effect,"30 µM, 30.03 µM",-21.19%
Cc1ccccc1-n1cnnc1SCC1CCCCO1 (centres undefined),Percent Effect,"30 µM, 30.03 µM",69.07%
O=C(CCc1cccs1)N1CCCC(n2ccnc2)C1 (centres undefined),Percent Effect,10 µM,-23.55%
same,Percent Effect,"30.3 µM, […]",37.83%
Cc1cc(NC(=O)N2CCCC2C(C)(C)O)c2ncccc2c1 (centres undefined),Percent Effect,"30 µM, 30.03 µM",-36.24%
Cc1cc(NC(=O)N2CCCC2C(=O)NC2CC2)c2ncccc2c1 (centres undefined),Percent Effect,"30 µM, 30.03 µM",-28.65%
Cc1cc(NC(=O)NC2CCN(C(C)C)CC2)c2ncccc2c1,Percent Effect,"30 µM, 30.03 µM",56.47%
Cl.c1cn(-c2cncc(C3CCNCC3)n2)cn1,Percent Effect,"30.3 µM, […]",-40.04%
CN(C)C(=O)CN1CCC2(COCc3cnc(-c4cccnc4)nc32)C1.O=C(O)C(F)(F)F.O=C(O)C(F)(F)F (centres undefined),Percent Effect,"30.3 µM, […]",-72.36%
CN(C)C(=O)c1n[nH]c2c1CN(CC1CCCCC1)C2.O=C(O)C(F)(F)F.O=C(O)C(F)(F)F,Percent Effect,"30.3 µM, […]",-36.34%
CC(C)(C)CCN1CCN(c2snc(Cl)c2C#N)CC1,Percent Effect,"30.3 µM, […]",100.4%
CC(=O)N1CCN(C(=O)CCNc2snc(Cl)c2C#N)CC1,Percent Effect,"30 µM, 30.03 µM",-13.74%
N#Cc1c(Cl)nsc1N1CCN(CC2CCCCC2)CC1,Percent Effect,"30.3 µM, […]",100.2%
N#Cc1c(Cl)nsc1NCc1ccc(N2CCC(CO)CC2)cc1,Percent Effect,"30 µM, 30.03 µM",-28.26%
CC(=O)N1CCN(CCNc2snc(Cl)c2C#N)CC1,Percent Effect,"30 µM, 30.03 µM",1.028%
N#Cc1c(Cl)nsc1N1CCN(CC2CC2)CC1,Percent Effect,"30.3 µM, […]",-23.59%
CC(C)COCC1CN(C(=O)c2cscn2)Cc2ncn(C)c21.O=C(O)C(F)(F)F (centres undefined),Percent Effect,"30.3 µM, […]",-83.42%
